Hits are enriched below; roughly 11% of the tested compounds scored in any of these assays.
IMPase Li cell – membrane-permeable IMPase blocker, potentiated with lithium; 210,000 compounds, 0.35% hits; CHO-M1 cells, IP1 TR-FRET (IP-One), carbachol + lithium; Potency, µM (highest dose often 59.4 µM), for the others: at the highest dose activity, negative = IMPase inhibition, actives largely listed as inhibitors; AID 1457; active means well fitted curve in the direction sought with a large enough effect; inconclusive means small, poorly fitted or top-dose-only effect, or another doubt; inactive means no such curve, though single readings can be large; an effect the other way counts as inactive or inconclusive;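 further: IP1 builds up when IMPase is blocked and the TR-FRET signal falls; potency means the concentration at half of the fitted maximal effect; plate controls were basal vehicle for no effect and high inhibitor control for full effect; nearly all actives have a fitted effect of over 50% in size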
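Test compounds were applied to CHO-M1 cells previously cultured for 16–30 h at 2000 per well. A small lithium amount accompanied them; after 30 min at 37C, IP1 was quantified by TR-FRET.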
IMPase inh – cell-permeable inhibitors of inositol monophosphatase (IMPase) | CHO-M1 cells, IP1 accumulation, HTRF TR-FRET ratio | inhibition (IP1 accumulation), % at 46.1 µM | 120,000 tested, under 10 active; active means well fitted curve in the direction sought with a large enough effect in the signal ratio, not every such curve was filed as active; inconclusive means small, poorly fitted or top-dose-only effect, or a change in a side signal; inactive means no such curve, though single readings can be large or run the other way; the % refers to the signal ratio;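 further: cells stimulated with carbachol in lithium chloride buffer; plate controls were DMSO basal wells for no effect and reference inhibitor wells for full effect; higher means more IMPase inhibition seen as more IP1 and lower FRET ratio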
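Measured: the HTRF emission ratio (665/620 nm) plus the 620 nm donor channel, each fitted to the Hill equation to give AC50. Cells were CHO-M1 given compounds up to 46 uM and a 30 min carbachol stimulation at 37C.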
ALDH1A1 inh – inhibitors of human aldehyde dehydrogenase 1A1; P00352; 220,000 compounds, 7.3% hits; Potency, µM (doses to about 75.3 µM), for the others: at the highest dose activity, negative = inhibition, hits mostly inhibitors; Purified ALDH1A1, NADH fluorescence, propionaldehyde substrate;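 further: potency means the concentration at half of the fitted maximal effect; plate controls were no enzyme wells and a reference inhibitor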
HPGD block – blocks human HPGD enzyme activity; P15428; purified HPGD, NADH fluorescence kinetic, PGE2 substrate; Potency, µM, inactives show top-dose activity change, negative = inhibition, most hits filed as inhibitors; 150,000 compounds, 4.3% hits; AID 894; further: potency means the concentration at half of the fitted maximal effect
Target sequence (P15428 whole entry, looked up): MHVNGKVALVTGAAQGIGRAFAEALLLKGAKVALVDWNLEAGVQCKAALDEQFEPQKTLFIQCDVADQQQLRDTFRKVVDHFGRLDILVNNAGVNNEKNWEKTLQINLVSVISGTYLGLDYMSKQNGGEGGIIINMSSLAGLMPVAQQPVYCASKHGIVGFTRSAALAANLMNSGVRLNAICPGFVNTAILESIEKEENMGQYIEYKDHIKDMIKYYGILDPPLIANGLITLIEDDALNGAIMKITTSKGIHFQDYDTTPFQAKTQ
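20 nM HPGD preincubated 15 min at room temperature with compound in 50 mM Tris-HCl pH 8, 0.01% Tween 20. Started with 1 mM NAD+ and 30 uM prostaglandin E2; NADH fluorescence (360/450 nm) read 5 times over 30-s intervals, last minus first.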
NPSR antagonist – blocks cAMP signaling of the human neuropeptide S receptor. 220,000 compounds, 1% hits. AID 1461. CHO-NPSR cells, cAMP TR-FRET, antagonist mode. Potency, µM (top dose mostly 38.3 µM), without a hit: top-dose activity change, negative = inhibition, hits mostly inhibitors; active means well fitted curve in the direction sought with a large enough effect; inconclusive means small, poorly fitted or top-dose-only effect, or another doubt; inactive means no such curve, though single readings can be large; an effect the other way counts as inactive or inconclusive; further: potency means the concentration at half of the fitted maximal effect; nearly all actives have a fitted effect of over 50% in size
Target sequence (Q6W5P4 whole entry, looked up): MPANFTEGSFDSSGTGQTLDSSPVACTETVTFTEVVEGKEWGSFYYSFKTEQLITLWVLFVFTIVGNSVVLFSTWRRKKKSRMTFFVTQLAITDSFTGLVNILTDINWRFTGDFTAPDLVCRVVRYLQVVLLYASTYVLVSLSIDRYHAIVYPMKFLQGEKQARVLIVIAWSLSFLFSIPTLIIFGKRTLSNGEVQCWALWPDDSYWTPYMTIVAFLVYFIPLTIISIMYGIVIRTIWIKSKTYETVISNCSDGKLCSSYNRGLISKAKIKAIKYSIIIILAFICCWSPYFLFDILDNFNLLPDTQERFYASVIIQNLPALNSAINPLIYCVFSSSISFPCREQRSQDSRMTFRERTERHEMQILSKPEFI
PNC assembly inh – blocks assembly of the perinucleolar compartment. PC3M PTB-GFP, PNC prevalence imaging, 16 h; hits give low values. activity change (PNC), negative = inhibition, % at 10 µM. 140,000 compounds, 3.1% hits. AID 2417;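 active means readout at or below -70, meaning at least 70% loss of cells showing the perinucleolar compartment, a nuclear body marking cancer cells; inconclusive means readout between -30 and a set limit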;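 further: plate controls were DMSO wells for no effect and camptothecin positive control wells for full effect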
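Read-out is percentage of cells bearing a perinucleolar compartment, from automated 20x imaging of fixed, Hoechst-stained PC3M PTB-GFP cells. Cells were seeded 4 h, then exposed 16 h to compound (23 nl of library stock) in duplicate plates.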
The depositor's hits bear a star; ? = inconclusive; . = no result shown; ! = not confirmed by another sample; [ ] = remark or other dose. Unless noted, the call rests on the fitted dose curve; in most records, active means well fitted inhibition curve with a large enough effect (not every such curve was filed as active); inconclusive means small, poorly fitted or top-dose-only effect, or another doubt; inactive means no such curve, though single readings can be large or run the other way. Unless noted, on the % scale 0 is the no-effect control and ±100 the full control effect.

SMILES | IMPase Li cell | IMPase inh | ALDH1A1 inh | HPGD block | NPSR antagonist | PNC assembly inh
COc1ccc(N2CCC(CNC(=S)Nc3cccc(C)c3)C2)cc1 (centres undefined) | 5% | . | 25µM* | -9% | -23% | -3
Cc1ccc(NNC(=S)Nc2ccc(C(C)C)cc2)c(C)c1 | 20% | -11 | 22µM* | ? | -10% | -1
CC(C)(C)c1cc(C(=O)N/N=C/c2ccc(O)cc2)n(-c2ccccc2)n1 | 12% | . | ? | -12% | -42% | 33
COC(=O)c1nc2n(n1)C(c1cccc(Cl)c1)C1=C(CCCC1=O)N2 (centres undefined) | 2%[38.3 µM] | 9 | 18% | 16µM* | -7%[46.1 µM] | 9
C/C(=N\NC(=O)c1csc(C)c1C)c1ccc(C)s1 | -1% | . | 3% | 14µM* | 0% | 23
CCOC(=O)c1sc(NC(=O)c2ccccc2OC)nc1C | 36%[38.3 µM] | 1 | ? | ? | 9%[46.1 µM] | ?
CCn1cnc2sc(-c3ccccc3)cc2c1=O | 2%[38.3 µM] | 13 | 14µM* | -21% | -6%[46.1 µM] | 12
COc1ccc(-c2n(Cc3ccccc3)c3ccccc3[n+]2Cc2ccccc2)cc1 | 26% | . | ? | . | 10µM* | .
CC(CCc1ccccc1)NC(=O)/C=C/c1ccccc1 (centres undefined) | -5%[38.3 µM] | 7 | 11µM* | -4% | -24%[46.1 µM] | 52
CCC1(C)Cc2nc3[nH]c(=S)n(-c4ccccc4)c(=O)c3cc2CO1 (centres undefined) | -14% | . | ? | 1% | -24% | 0
CCOC(=O)c1c(NC(=O)C2=C(C)NC(=S)NC2c2ccc(C)cc2)sc(C)c1C (centres undefined) | -4% | -7 | ? | ? | -46% | -22
Cc1ccc(C(=O)NC(=S)Nn2cnnc2)cc1 | 7% | -2 | 20µM* | ? | 1%[46.1 µM] | -20
O=C(Nc1ccccn1)c1ccc2c(c1)S(=O)(=O)c1ccccc1C2=O | 3% | . | 16µM* | -16% | 8% | 62
O=C(O)/C=C\C(=O)Nc1cccc(C(=O)Nc2cccc(O)c2)c1 | 4% | . | -8% | . | -22% | .
COc1ccccc1NC(=O)c1cc2ccc(O)cc2o/c1=N\O | -1%[38.3 µM] | 7 | -9% | -17% | -20%[46.1 µM] | 0
O=C(O)CSc1nnc(COc2ccc([N+](=O)[O-])cc2)n1-c1ccccc1 | 0% | . | 20µM* | . | -11% | .
CCN1CCN(C(=O)C(C)N(c2ccc(C)cc2)S(C)(=O)=O)CC1 (centres undefined) | 19%[38.3 µM] | 4 | 6% | 5% | -5%[46.1 µM] | 16
Cc1cc2nc(C3CCN(CC4COc5ccccc5O4)CC3)[nH]c2cc1C (centres undefined) | -8%[38.3 µM] | 16[1.84 µM] | -12% | -3% | -4%[46.1 µM] | -82*
CCN(CC)C(=O)c1sc(NC(=O)c2ccncc2)c(C(=O)OC)c1C | -2% | . | 14µM* | 22µM* | 12% | ?
CCOCCCN1C(=O)CN(C2CCCCC2)C(=O)C1c1ccc(OC)c(OC)c1 (centres undefined) | . | 0 | 16% | . | -6%[46.1 µM] | ?
CC1=CC(C)(C)Nc2ccc(OC(=O)C(Cc3ccccc3)N3C(=O)c4ccccc4C3=O)cc21 (centres undefined) | 0%[38.3 µM] | 8 | -2% | -12% | -18%[46.1 µM] | -30
COc1ccc(C(=O)Nc2ccc(C(=O)OCC(=O)c3ccccc3)cc2)cc1 | -3%[38.3 µM] | 3 | 1% | -11% | 18%[46.1 µM] | 11
N#Cc1c(-c2ccccc2)no[n+]1[O-] | 8% | 11 | 5µM* | -11% | ? | .
COc1ccc(CCNC(=O)NC2CCCCC2)cc1OC | -3%[38.3 µM] | -1 | 1% | -10% | -1%[46.1 µM] | -81*
CCCCC(=O)Nc1ccc(C(=O)NNC(=S)NC(=O)c2cccs2)cc1 | . | -10 | 25µM* | . | -14%[46.1 µM] | ?
SMILES | IMPase Li cell | IMPase inh | ALDH1A1 inh | HPGD block | NPSR antagonist | PNC assembly inh
c1ccc(CC2CCN(C(c3cccs3)c3nnnn3C3CCCC3)CC2)cc1 (centres undefined) | 23%[38.3 µM] | 9 | ? | -11% | -24%[46.1 µM] | 37
CCCCOC(=O)CSc1nnc(-c2ccc(C)cc2)o1 | . | 2 | . | . | . | .
CCC/C=C(\CCC)C(NS(=O)(=O)c1ccc(Cl)cc1)c1ccc(C(=O)OC)cc1 (centres undefined) | 5% | . | ? | -16% | . | .
COc1cc(CNCc2ccco2)ccc1OCc1ccccc1 | 7%[38.3 µM] | 7 | -9% | -5% | -8%[46.1 µM] | ?
N#CC1=C(N)NC(SCc2ccccc2)=C(C#N)C12CCCC2 | 1% | . | 25µM* | ? | 17% | -113*
CS(=O)(=O)N1CCC(C(=O)NCc2ccco2)CC1 | 24%[38.3 µM] | 3 | -8% | 0% | -2%[46.1 µM] | ?
O=C(NCc1ccco1)c1ccc(Oc2ccccc2)cc1 | 32%[38.3 µM] | 0 | ? | 28µM* | -16%[46.1 µM] | ?
COCC(=O)Nc1ccc(S(=O)(=O)NCCc2ccccc2)cc1 | 13%[38.3 µM] | 1 | -11% | -8% | -6%[46.1 µM] | -107*
CCOC(=O)CSc1nc2ccc(NC(C)=O)cc2s1 | . | 8 | 6% | . | -11%[46.1 µM] | -17
O/N=C1/CCCSc2ccccc21 | -12%[38.3 µM] | 0 | 14% | 11µM* | 0%[46.1 µM] | -24
O=C(CCSc1ccccn1)c1ccccc1 | 26% | . | 0.25µM* | . | -6% | .
C[C@@H](C(=O)O)[C@@H]1C[C@@]1(C)[C@@H](NC(=O)OCc1ccccc1)c1ccccc1 | 0% | . | -9% | -1% | 2% | 52
O=C(Nc1ccon1)c1ccc(N2CCCCC2)c([N+](=O)[O-])c1 | 20% | . | 13µM* | . | -16% | .
FC(F)(F)c1nc2cc3nc4ccccc4[nH]c3cc2n1 | . | . | . | . | 13µM* | .
C=CCn1c(SCC(=O)NCC(=O)OCC)nnc1-c1ccccn1 | -3%[38.3 µM] | -2 | 7% | -2% | 5%[46.1 µM] | -19
Cc1ccccc1OCc1n[nH]c(=S)n1Cc1ccccc1 | 21% | . | -13% | 14µM* | 5% | 4
CC(C)C1NC2(C(=O)c3ccccc3C2=O)C2C(=O)N(c3ccc(F)cc3)C(=O)C12 (centres undefined) | -18%[38.3 µM] | -4 | 1.3µM* | 32µM* | -7%[46.1 µM] | 29
Cn1ncc2c(NNC(=O)c3ccc(Cl)c(Cl)c3)ncnc21 | 1% | -6 | 1% | -10% | -11% | 15
COc1ccc(C(C)=O)cc1CSc1ncccn1 | 4% | . | -8% | . | 5% | .
COc1ccc(S(=O)(=O)Nc2cccc(N(C)S(C)(=O)=O)c2)cc1Br | . | ? | ? | . | 12%[46.1 µM] | 23
CCC(=O)NC(C)C(c1cccs1)N1CCN(Cc2ccccc2)CC1 (centres undefined) | 9%[38.3 µM] | 10 | 9% | -8% | -3%[46.1 µM] | ?
